Screening data: PubChem, Broad Institute
aSyn 5UTR act: Activators via SNCA 5'UTR binding, MLPCN | alpha-synuclein 5'UTR reporter, activators screen | hit rate 7.1% among 300,000 | activity score, % (tested at 7.5 µM), hits read low; in the data active = activity score below about -60%
* marks the source's active call; other numbers are inactive results. A selection follows.

O=C(/C=C/c1cc(Br)ccc1F)Nc1cccnc1 was read as aSyn 5UTR act -118*.
For Cc1nc2ccc(Cl)cc2nc(C)/c1=N\O the results were aSyn 5UTR act -219*.
Cc1cc(C)n(-c2nc3ccccc3s2)n1 was read as aSyn 5UTR act -168*.
O=[N+]([O-])c1cccc(/C=N/N2CCN(c3ccccn3)CC2)c1 was read as aSyn 5UTR act -99*.
Screening CCOC(=O)C1(CCOC)CCN(Cc2nc(C(C)C)cs2)CC1 returned aSyn 5UTR act -67*.
COc1ccc(C2NC(=S)NC3=C2CCCC3=C2SCCS2)cc1 (centres undefined) was read as aSyn 5UTR act active.
For Cc1ccc(C(=O)OCC(=O)c2cc(C)n(CC3CCCO3)c2C)cc1 (centres undefined) the results were aSyn 5UTR act -161*.
Screening c1ccc(CCc2nc3ccccc3[nH]2)cc1 returned aSyn 5UTR act -120*.
`Cc1ccc(/C=N/NC(=O)c2nn(C)cc2Cl)cc1` gave aSyn 5UTR act -108*.
CC1Oc2ccccc2C=C1/C=N/NC(=O)c1ccccc1 (centres undefined) was read as aSyn 5UTR act -159*.
Screening Nc1nc(-c2ccccn2)nc(N)c1Cc1ccccc1F returned aSyn 5UTR act -246*.
COc1cccc(-c2nnc3sc(-c4ccccn4)nn23)c1 was read as aSyn 5UTR act -103*.
For NS(=O)(=O)c1ccc(CCNC(=O)c2ccc3ccccc3n2)cc1 the results were aSyn 5UTR act -83*.
O=C(Nc1nc(-c2ccccc2)cs1)c1ccccc1F was read as aSyn 5UTR act -135*.
Cc1noc(C)c1COc1cccc(C(=O)OCC(=O)N2CC(=O)Nc3ccccc32)c1 was read as aSyn 5UTR act 65.
Screening CC(C)Cn1c(/C=C/c2ccccc2)nc2ccccc21 returned aSyn 5UTR act -114*.
`CCc1ccc(C(=O)c2cc3ccc(O)cc3oc2=O)cc1` gave aSyn 5UTR act -106*.
Screening CCOc1cc(CNc2ccccc2)cc(Br)c1OCC(=O)NC(C)(C)C returned aSyn 5UTR act 49.
For NC(=O)C1CCN(C(=S)c2ccc(-c3ccc(Br)cc3)o2)CC1 the results were aSyn 5UTR act -127*.
For O=c1[nH]c(COc2ccccc2)nc2ccccc12 the results were aSyn 5UTR act -70*.
For COc1cc(/C=N/Nc2nc3ccccc3o2)cc(OC)c1O the results were aSyn 5UTR act -86*.
`Oc1ccc2ccccc2c1N=Nc1ccccn1` gave aSyn 5UTR act 75.
For c1cncc(CSc2ccc(-c3ccc4c(c3)OCO4)nn2)c1 the results were aSyn 5UTR act -109*.
COCC(=O)N/N=C\c1ccccc1OC/C=C/c1ccccc1 was read as aSyn 5UTR act -95*.
`COC(=O)c1ccc(N2C(=O)CC(SCCN)C2=O)cc1` (centres undefined) gave aSyn 5UTR act -84*.
For O=C(Nc1ccc(-c2nc3ccccc3[nH]2)cc1)c1ccc2c(c1)OCO2 the results were aSyn 5UTR act -102*.
Screening COC(=O)c1ccc2c(c1)C(C)(C)C(/C=C/c1ccccc1O)=[N+]2C returned aSyn 5UTR act 118.
Screening CCOCCCNC(=O)C1CCN(Cc2ccc(OCc3ccccc3)c(OC)c2)CC1 returned aSyn 5UTR act -117*.
For O=C(Nc1ccc(Cl)c(S(=O)(=O)N2CCOCC2)c1)c1ccc2c(c1)OCCO2 the results were aSyn 5UTR act -65*.
`Cc1ccc(SSc2cc(C)ccc2N)c(N)c1` gave aSyn 5UTR act -203*.
`CC(=O)c1sc(N/N=C2\CC3CC2C(C)C3(C)C)nc1C` (centres undefined) gave aSyn 5UTR act -101*.
Screening CCOC(=O)CNC(=O)c1cc(-c2ccc3c(c2)OCCO3)oc1C returned aSyn 5UTR act -99*.
O=C(Nc1ccccc1F)c1ccc(OCc2ccccc2)cc1 was read as aSyn 5UTR act -141*.
Screening FCCCOc1ccc(/C=N/OCc2ccc(Cl)cc2)cc1 returned aSyn 5UTR act -70*.
Screening O=c1[nH]c(-c2cccnc2)nc2sc(-c3ccccc3)cc12 returned aSyn 5UTR act -119*.
`Cc1ccc(C(=O)NCCc2c[nH]c3ccccc23)c(C)c1` gave aSyn 5UTR act -104*.
Screening Cc1ccc(/C=N/Nc2nncn2N)cc1 returned aSyn 5UTR act -120*.
`Cc1ccccc1CSc1nnc(-c2cnccn2)n1C` gave aSyn 5UTR act -105*.
For CCCC[n+]1c(-c2ccc(Cl)cc2Cl)csc1Nc1ccccc1 the results were aSyn 5UTR act -128*.
For O=C(Nc1ccc(Cl)cn1)c1cc2c(s1)-c1ccccc1OC2 the results were aSyn 5UTR act -111*.
For N/C(=N\OC(=O)c1cccc(Br)c1)c1ccc(Br)cc1 the results were aSyn 5UTR act -96*.
Screening CC(C)COC(=O)Nc1nnc(Cc2ccccc2)s1 returned aSyn 5UTR act -97*.
For O=[N+]([O-])c1ccccc1CSc1nnc2ccccn12 the results were aSyn 5UTR act -121*.
For CC(=O)c1ccc(NC(=O)c2cc(C)nc3ccccc23)cc1 the results were aSyn 5UTR act -101*.
Cc1ccc(-c2ccc(NC(=O)C3C4C=CC(C4)C3C(=O)O)cc2)o1 (centres undefined) was read as aSyn 5UTR act -181*.
For C/C(=N\N=C(N)N)c1cc(Cl)ccc1Cl the results were aSyn 5UTR act 65.
Screening Cc1cccc(NC(=O)c2cc(-c3ccc(C)s3)nc3ccccc23)n1 returned aSyn 5UTR act -93*.
For Cc1cc2c(C)nc(-c3ccccc3)nc2o1 the results were aSyn 5UTR act -167*.
Screening Cc1ccc2nc(NC(=O)CSc3nncc(=O)n3N)sc2c1 returned aSyn 5UTR act -98*.
Screening O=C1N=C(N2CCOCC2)S/C1=C1\C(=O)N(Cc2ccccc2)c2ccccc21 returned aSyn 5UTR act -193*.
Screening COc1cccc(/C=N/Nc2nc3ccccc3[nH]2)c1OC returned aSyn 5UTR act -106*.
Cc1ccc(C(=O)CSc2nsc(C)c2C#N)cc1 was read as aSyn 5UTR act -149*.
CCN1CCN(c2ccc(NC(=O)c3ccc4c(c3)[nH]c(=O)n4Cc3ccc(F)cc3)cc2)CC1 was read as aSyn 5UTR act -68*.
`Cc1cccc(C(=O)O/N=C(\N)c2ccc(Cl)cc2)c1` gave aSyn 5UTR act -108*.
Screening Clc1nccnc1N/N=C/c1ccc(Br)cc1 returned aSyn 5UTR act -106*.
`N/C(=N\OC(=O)c1cccc(F)c1)c1ccccc1` gave aSyn 5UTR act -331*.
Screening COc1ccc(N2CCN(C(=O)c3ccc(NS(=O)(=O)c4cccs4)cc3)CC2)cc1 returned aSyn 5UTR act -75*.
For O=C(NCc1ccccn1)c1ccc(-c2ccccc2)cc1 the results were aSyn 5UTR act -107*.
For CSc1ccccc1OCc1cc(C(=O)N(C)Cc2ccc3nsnc3c2)no1 the results were aSyn 5UTR act -160*.
Cc1cc(NC(=O)c2cnn3cccnc23)no1 was read as aSyn 5UTR act -83*.
`O=[N+]([O-])c1ccc(Nc2ccc3ccccc3c2)nc1` gave aSyn 5UTR act -168*.
c1ccc(CSc2ncnc3c2cnn3-c2ccccc2)cc1 was read as aSyn 5UTR act -142*.
`COc1ccsc1C(=O)Nc1ccc(F)cc1F` gave aSyn 5UTR act -69*.
For COc1cccc(C(=O)Nc2ccc3[nH]c(=O)[nH]c3c2)c1OC the results were aSyn 5UTR act 68.
COc1ccc(N2C(=O)c3ccccc3NC23CCCC3)cc1 was read as aSyn 5UTR act -90*.
`O=C(NCC1CCCO1)C(=O)c1c[nH]c2ccccc12` (centres undefined) gave aSyn 5UTR act -73*.
`O=C(COc1ccc(Cl)cc1Cl)NC1CCSC1=O` (centres undefined) gave aSyn 5UTR act -86*.
